# According to PubChem BioAssay (NCI):
# The panel holds about 83,000 compounds, 20% with a hit somewhere; the sample as a whole holds those more often.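 Negative percent growth values reflect cell death: -40 means 40% of the cells present at the start died, and -100 means all died.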 A number with no mark means an inactive call. Calls of active or inactive are those of the source. Rule for the calls: active = growth percent below 10; inactive = the rest.
# Assays:
# Assay in all cases: NCI-60 one-dose screen, 48 h (100 = growth as untreated, 0 = no growth, -100 = all killed)
# Settings in all cases: 10 µM unless noted
# HCT-15 colon = test system: HCT-15 colon
# HT29 colon = test system: HT29 colon
# SNB-75 CNS = test system: SNB-75 CNS
# SNB-19 CNS = test system: SNB-19 CNS
# U251 CNS = test system: U251 CNS
# PC-3 prostate = test system: PC-3 prostate
# SK-MEL-5 melanoma = test system: SK-MEL-5 melanoma
# UACC-62 melanoma = test system: UACC-62 melanoma
# LOX IMVI melanoma = test system: LOX IMVI melanoma
# SK-MEL-28 melanoma = test system: SK-MEL-28 melanoma
# SK-MEL-2 melanoma = test system: SK-MEL-2 melanoma
# EKVX NSCLC = test system: EKVX NSCLC
# SN12C renal = test system: SN12C renal
# UO-31 renal = test system: UO-31 renal
# TK-10 renal = test system: TK-10 renal
# ACHN renal = test system: ACHN renal
# CAKI-1 renal = test system: CAKI-1 renal
# A498 renal = test system: A498 renal
# CCRF-CEM leukemia = test system: CCRF-CEM leukemia
# MOLT-4 leukemia = test system: MOLT-4 leukemia
SMILES,growth (HCT-15 colon),growth (HT29 colon),growth (SNB-75 CNS),growth (SNB-19 CNS) [%],growth (U251 CNS),growth (PC-3 prostate) [%],growth (SK-MEL-5 melanoma),growth (UACC-62 melanoma),growth (LOX IMVI melanoma),growth (SK-MEL-28 melanoma) [%],growth (SK-MEL-2 melanoma),growth (EKVX NSCLC) [%],growth (SN12C renal) [%],growth (UO-31 renal),growth (TK-10 renal) [%],growth (ACHN renal),growth (CAKI-1 renal),growth (A498 renal),growth (CCRF-CEM leukemia),growth (MOLT-4 leukemia)
O=C(Oc1ccc2c(c1)sc1nc(-c3ccccc3)[nH]c(=O)c12)C(F)(F)F,22.2%,75.6%,10.7%,45.6,28.9%,43.1,11.6%,11.3%,18.8%,36,26.6%,58.8,32,26.1%,61.7,29%,19.3%,23.6%,21.9%,13.5%
CCOC(=O)c1cn2ncnc(Oc3ccc(NC(=O)NC4CC4)c(Cl)c3)c2c1C,81.7%,95.1%,83.8%,89,80.7%,89.2,88.7%,77.8%,85.4%,107,110%,89.8,79.9,65.3%,113,96.4%,101%,-0.592% (active),89.2%,88.8%
COc1cc(/C=C2\C(=O)N(CCCOc3cc(O)c4c(=O)cc(-c5ccccc5)oc4c3)c3ccccc32)cc(OC)c1O,42.4%,-16.1% (active),47.6%,80.6,60.9%,67,71.9%,46.8%,58.8%,90.9,81.1%,88.4,91.3,61.9%,87,93.3%,85.2%,91.7%,70.2%,64.7%
Cc1[nH]n(-c2cccc(Cl)c2)c(=O)c1/C=C1\C=c2ccccc2=CC1=O,49.9%,13.5%,-5.52% (active),31.4,-10.7% (active),33,-82.5% (active),82.7%,-79.4% (active),51.1,38.1%,51.3,23.6,66.6%,17.2,-36.1% (active),35%,107%,36.3%,44.2%
Cc1cc(=O)n(C(=S)Nc2ccc(Cl)cc2)c2cc(O)ccc12,105%,104%,86.1%,102,101%,95.6,95.3%,100%,99.3%,114,104%,94.7,105,72.2%,116,100%,85.1%,122%,110%,102%
CCOC(=O)C/C(=N\Nc1cc(=O)[nH]c2ccc(C)cc12)C(=O)OCC,103%,112%,94.7%,97.8,103%,91.4,96.8%,91.1%,102%,99.3,108%,109,101,86.7%,101,99%,94.6%,112%,-57.2% (active),18.3%
N#Cc1c(-c2ccc(Br)cc2)nc2c(N=Nc3ccc(S(N)(=O)=O)cc3)c(N)nn2c1N,94.3%,42.8%,56.9%,61.6,41.3%,37.6,45.8%,72.4%,28.9%,63.2,43.4%,71.1,45.6,59.5%,73.2,71.1%,52.5%,65%,-4.46% (active),1.59% (active)
O=c1ccc2ccc(OCCN3CCCCC3)cc2o1,108%,98.9%,105%,104,103%,23.5,107%,94.1%,101%,102,101%,101,95.9,80.8%,104,104%,104%,85%,0.515% (active),7.74% (active)
O=C(/C=C/c1ccccc1)c1cccc2ccccc12,26.5%,3.24% (active),17.4%,56.7,29.6%,45.2,59.2%,36.1%,57.8%,68.3,5.16% (active),65.1,46.3,46.9%,22.5,43.1%,40.7%,50.1%,3.83% (active),6.46% (active)
Cc1ccc(NC(=O)c2sc3nc(C)c(C(O)c4ccccc4)cc3c2N)cc1 (stereo not given),9.64% (active),9.15% (active),22.5%,24.5,13.9%,19.6,12.7%,28.8%,23.5%,57.6,42.5%,48,18.9,41.6%,53,32.8%,33.8%,-8.03% (active),7.67% (active),18.1%
COc1ccc(/C=C(/C(=O)N2CCNCC2)c2cc(OC)c(OC)c(OC)c2)cc1O,96.6%,88.1%,28.1%,38.4,19.6%,26.8,40%,32.5%,44%,55.5,10.8%,84.1,54.6,89.7%,92.4,103%,93.1%,59%,15.4%,25.5%
c1csc(-c2cn3nc(-c4c[nH]c5ccccc45)sc3n2)c1,21.6%,6.1% (active),-4.32% (active),28.7,23.7%,26.5,19.5%,32.5%,28.8%,48.5,37.2%,36,34.2,30.7%,50.5,42.2%,29.8%,20.8%,10.7%,27.2%
Cc1nc([P+](c2ccccc2)(c2ccccc2)c2ccccc2)c(N2CCCCC2)o1,103%,14.1%,37.9%,18.7,16.6%,15.3,-32.3% (active),25.3%,24.5%,34.3,41.2%,63.4,35,97%,53.6,87.6%,78%,34.6%,21.2%,28.8%
CC1(/C=C/c2ccc(-c3ccccc3)cc2)CCn2cnc3ncnc(c32)N1O (stereo not given),21.5%,30%,36.3%,26.7,24.7%,42.4,-6.47% (active),0.915% (active),9.21% (active),29.7,38.8%,17.6,20.2,-5.45% (active),34.1,6.19% (active),4.49% (active),19%,11.8%,14.2%
CSc1ccc2c3c(n(CCCn4ccnc4)c(=O)c2c1)-c1ccccc1C3=O,61.1%,27.1%,51.6%,33.2,12.7%,45.6,19.5%,19.8%,1.75% (active),78.5,97.1%,84.4,45.1,26.3%,83.1,12.4%,24.6%,68.5%,15.6%,-3.86% (active)
O=C(O)c1cn(C2CC2)c2cc(N3CCN(C(=O)N4CCOCC4)CC3)c(F)cc2c1=O,103%,102%,98.1%,105,103%,91.9,99.4%,97.3%,87.1%,104,103%,101,101,79.6%,93.2,100%,96.5%,117%,108%,117%
